For 40 compounds, Potency results are on record in PubChem BioAssay (Tox21).

Where “and” joins values, the source holds several entries; their conditions need not be identical. Identical values can stand only once. Inconclusive results are not listed. A call without a number means that no potency is given here. Calls of active or inactive are those of the source. The call rests on the fitted dose curve; in most records, active means well fitted cell-killing curve with a large enough effect in the repeat runs; inconclusive means weak or mixed curves, or effect the other way; inactive means no such curve, though single readings can be large or run the other way.
Potency means the concentration at half of the fitted maximal effect.

This experiment is described as follows: qHTS assay to identify small molecule antagonists of the peroxisome proliferator-activated receptor gamma (PPARg) signaling pathway - cell viability counter screen (AID 743194). Further: nearly all actives have a fitted effect of over 55% in size. As to conditions: PPARg-bla HEK293H viability, CellTiter-Glo luminescence, 17 h, co-treated with 50 nM rosiglitazone; series mostly up to 62.6 µM. An excerpt:
U.S. Tox21 Program National Center for Advancing Translational Sciences [NCATS] NIH Chemical Genomics Center [NCGC] U.S. Environmental Protection Agency [EPA] National Institutes of Environmental Health Sciences [NIEHS] National Toxicology Program [NTP] U.S. Food and Drug Administration [FDA] Tox21 Assay Overview: The peroxisome proliferator-activated receptors (PPARs) are lipid-activated transcription factors of the nuclear receptor superfamily with three distinct subtypes namely PPAR alpha, PPAR delta (also called PPAR beta) and PPAR gamma (PPARg). All these subtypes heterodimerize with Retinoid X receptor (RXR) and these heterodimers regulate transcription of various genes. PPAR-gamma receptor (glitazone receptor) is involved in the regulation of glucose and lipid metabolism. To identify the compounds that activate PPAR-gamma signaling, GeneBLAzer PPAR gamma UAS-bla HEK293H cell line (Invitrogen, Carlsbad, CA, USA) containing a beta-lactamase reporter gene under the control of an Upstream Activator Sequence (UAS) was used to screen the Tox21 compound library. The cytotoxicity of the Tox21 compound library against the PPARg-bla cell line was tested in parallel by measuring the cell viability using CellTiter-Glo assay in the same wells.
Tox21 Assay Protocol Summary: PPARg-bla cells were dispensed at 3000 cells/5uL/well in 1536-well black wall/clear bottom plates using a Multidrop Combi (Thermo Fisher Scientific, Waltham, MA) dispenser. After the assay plates were incubated at 37 C and 5% CO2 for 5 h, 23 nL of compounds dissolved in DMSO, positive controls or DMSO only was transferred to the assay plate by a Pintool station (Kalypsys, San Diego, CA), followed by addition of 1ul Rosiglitazone (50 nM, final concentration in the wells). The assay plates were incubated at 37 C for 17 h, and then 1 uL of LiveBLAzerTM B/G FRET substrate was added using a Bioraptr Flying Reagent Dispenser (FRD) workstation (Beckman Coulter, Indianapolis, IN, USA). The assay plates were incubated at room temperature for 1 h and fluorescence intensity was measured by an Envision plate reader (PerkinElmer, Shelton, CT). For cell viability readout that measures cytotoxicity, 4 ul/well of CellTiter-Glo reagent was added into the assay plates using a Flying Reagent Dispenser. After 30 min incubation at room temperature, the luminescence intensity in the plates was measured using a ViewLux plate reader (PerkinElmer).
Take `CC(C(O)c1ccc(O)cc1)N1CCC(Cc2ccccc2)CC1` (stereo not given): the Potency entry is “inactive”. To `C=CC(=O)OCCCCCCCC` belongs “inactive”; to `COc1nc(C)nc(Cl)c1NC1=NCCN1`, “inactive”; to `COc1ccc(Cc2cnc(N)nc2N)cc1OC`, “inactive”.

Regarding `Oc1c(Cl)cc(Cl)c(Cl)c1Cc1c(O)c(Cl)cc(Cl)c1Cl`, the Potency is 173 nM (active) and 977 nM (active) and 1.68 µM (active). As for `CCN(CC)C(=O)Nc1ccc(OCC(O)CNC(C)(C)C)c(C(C)=O)c1` (stereo not given), the Potency result was “inactive”. Take `NC(=Nc1ccccc1)Nc1ccccc1`: the Potency entry was “inactive”. As to `COc1ccc(COC(C)=O)cc1`, the Potency result was “inactive”. For `CNCCC(Oc1ccc(C(F)(F)F)cc1)c1ccccc1` (stereo not given) the value was 48.4 µM (active); for `c1ccc2c(c1)CCCC2C1=NCCN1` (stereo not given), “inactive”; for `COC(c1ccccc1)(c1ccccc1)[C@H](Oc1nc(C)cc(C)n1)C(=O)O`, “inactive”. As to `CCCC(=O)c1ccccc1`, the Potency entry is “inactive”. Regarding `O=C1OC2(c3ccc(O)cc3Oc3cc(O)ccc32)c2ccccc21`, the Potency result was “inactive”. For `CCCN[C@H]1CCc2nc(N)sc2C1`, the Potency entry was “inactive”. As to `CC(=O)C1=C(C)[C@@H]2C[C@@]3(C1)[C@H](C)CC[C@H]3C2(C)C`, the Potency result was “inactive”.

Take `O=C(O)c1cc(Cl)cc(Cl)c1`: the Potency entry is “inactive”. For the compound `O`, the Potency entry is “inactive”. For the compound `O=C1Nc2ccccc2C1(c1ccc(O)cc1)c1ccc(O)cc1`, the Potency result is “inactive”.

Take `CN(C)c1ccc2nc3ccc(=[N+](C)C)cc-3sc2c1`: the Potency result was “inactive”. Regarding `CC(C)CCOC(=O)c1ccc(N(C)C)cc1`, the Potency result was “inactive”. Consider `Cc1ccnc2c1NC(=O)c1cccnc1N2C1CC1`, for which the Potency result is “inactive”.

On to `Cc1cc(Cc2cc(C)cc(C(C)(C)C)c2O)c(O)c(C(C)(C)C)c1`, for which the Potency was 12.4 µM (active) and 11 µM (active).

On to `COc1ccc(CCN(C)CCCC(C#N)(c2ccc(OC)c(OC)c2)C(C)C)cc1OC` (stereo not given), for which the Potency result was “inactive”. For `NC12CC3CC(CC(C3)C1)C2`, the Potency entry is “inactive”. To `CNC1(C)C2CCC(C2)C1(C)C` (stereo not given) belongs “inactive”. In the case of `Nc1cc(Cl)c(-c2cc(Cl)c(N)cc2Cl)cc1Cl`, the Potency was 48.9 µM (active) and 17.4 µM (active).

With `OCCN1CCNCC1`, the Potency result was “inactive”. Take `c1cnc2cc3c(cc2n1)C1CNCC3C1`: the Potency entry was “inactive”. Consider `OCCOCCN1CCN(C(c2ccccc2)c2ccc(Cl)cc2)CC1` (stereo not given), for which the Potency result is “inactive”. For `CC(=O)CC(C)=O` the value was “inactive”; for `O=C1NCC2(CCN(CCc3ccccc3)CC2)O1`, “inactive”. Take `C=C(C)C1CC=C(C)C(OC(C)=O)C1` (stereo not given): the Potency entry was “inactive”. For `C1COC(NC(C2CC2)C2CC2)=N1` the value was “inactive”; for `Cc1cccc(O)c1C`, “inactive”. Turning to `CCC(C)(Oc1ccc(C2(c3ccc(OC(C)(CC)C(=O)O)cc3)CCCCC2)cc1)C(=O)O` (stereo not given), the Potency result was “inactive”. On to `O=C(O)CP(=O)(O)O`, for which the Potency result is “inactive”. In the case of `O=Nc1ccc(Nc2ccccc2)cc1`, the Potency is 19.6 µM (active) and 43.6 µM (active). For `O=C(Oc1ccccc1)c1ccccc1O` the value was “inactive”. On to `CN1C(=O)c2ccc([N+](=O)[O-])cc2C1=O`, for which the Potency result is “inactive”.

With `Cc1cccc([N+](=O)[O-])c1C(=O)O`, the Potency entry was “inactive”.
